Source: PubChem BioAssay
TRPML1 agonist: human mucolipin-1 channel agonism | Q9GZU1 | 410,000 tested, 0.12% active | TRPML1-expressing cells, Ca2+ dye fluorescence, FDSS | AID 624414 | activation, % (concentration not given with the values); in the data active = activation above about 50%; inconclusive = mostly about 30% to 49%; note: 0% is about no effect
Target sequence (Q9GZU1 whole entry, looked up): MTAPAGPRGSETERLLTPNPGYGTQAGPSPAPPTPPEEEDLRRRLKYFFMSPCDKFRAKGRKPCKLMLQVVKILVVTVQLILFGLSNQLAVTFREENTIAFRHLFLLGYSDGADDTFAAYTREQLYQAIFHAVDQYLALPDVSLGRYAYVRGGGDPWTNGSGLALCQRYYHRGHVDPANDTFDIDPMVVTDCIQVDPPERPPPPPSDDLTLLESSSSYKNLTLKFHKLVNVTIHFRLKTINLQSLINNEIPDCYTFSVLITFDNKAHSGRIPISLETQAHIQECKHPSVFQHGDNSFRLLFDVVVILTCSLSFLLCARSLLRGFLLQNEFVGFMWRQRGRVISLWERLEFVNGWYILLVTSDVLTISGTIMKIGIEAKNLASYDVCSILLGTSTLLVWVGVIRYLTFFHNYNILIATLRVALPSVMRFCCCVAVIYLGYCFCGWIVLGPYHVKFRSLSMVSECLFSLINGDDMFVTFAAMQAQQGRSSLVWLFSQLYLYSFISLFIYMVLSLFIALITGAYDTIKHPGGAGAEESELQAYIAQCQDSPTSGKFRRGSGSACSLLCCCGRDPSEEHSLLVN
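Tet-induced TRPML1-DL cells, 1,500 per well, cultured overnight, were loaded with a no-wash Ca2+ dye for 45–90 min. Calcium fluorescence was recorded on the FDSS for 110 s after compound addition, before the EC80 agonist (4 uM 54-4) was added.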
TRPV1 potentiator: enhances activation of the human vanilloid receptor TRPV1. potentiation, % at 8.33 µM. TRPV1-expressing cells, Fluo-8 calcium influx, capsaicin EC20 potentiation. 320,000 tested, 0.02% active. Q8NER1; in the data active = potentiation above about 80%; inconclusive = between about 30% and that limit; note: 0% is about no effect
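TRPV1-expressing cells were cultured overnight at 35.5C and loaded with Fluo-8 calcium dye for 40 to 90 min at room temperature. After a 10 s baseline, compound was added and calcium influx was read kinetically for 3 min (ex 480/em 520 nm).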
TRPML1 inh: inhibitors of human TRPML1 channel | activity change, negative = inhibition, % (test concentration not listed) | 390,000 tested, 0.02% active | TRPML1-inducible cells, Ca2+ dye fluorescence, FDSS; stronger effect = lower value; inhibition of EC80 agonist-evoked calcium signal; in the data active = activity change below about -50%; inconclusive = between about -30% and that limit;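 note: stimulus is agonist 54-4 at its EC80 concentration; % is set by controls: 0 for no effect and ±100 for the full control effect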
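Calcium fluorescence in TRPML1-DL cells induced overnight with Tet: a 110 s read after compound pin addition, then a 110 s antagonist read after challenge with 54-4 at 4 uM final (EC80).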
TRHR ag: TRH receptor (human) agonism. TRHR cells, calcium flux fluo-8, FDSS agonist mode. activation, % at 2 µM. P34981. 360,000 tested, 0.18% active; in the data active = activation above about 30%; note: 0% is about no effect
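TRHR-expressing cells, plated overnight in medium with 10% serum, were loaded with fluo-8 calcium dye at room temperature. After a 10 s baseline, library compound was pin-added and calcium release was recorded kinetically (ex 480/em 530) as agonist response.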
TRPV1 ag: activates the human vanilloid receptor TRPV1; activation, % at 8.33 µM; 320,000 tested, 0.19% active; TRPV1-expressing cells, Fluo-8 calcium influx, agonist mode; in the data active = activation above about 80%; inconclusive = between about 30% and that limit; note: 0% is about no effect
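Fluo-8 calcium influx in TRPV1-expressing cells, kinetic read (ex 480/em 520 nm). Compound added and read 3 min for agonist activity, followed by capsaicin at EC20 final and 2 min further read for enhancement.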
TRHR PAM: allosteric enhancers of human TRH receptor | P34981 | TRHR cells, fluo-8 calcium fluorescence, EC20 TRH enhancement | enhancement, % at 2 µM | 360,000 tested, 0.66% active; in the data active = enhancement above about 30%; note: 0% is about no effect
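Enhancer read-out: after compound pinning and an initial kinetic agonist-mode read, an EC20 of TRH (10 nM final) was injected and fluo-8 calcium signal (Ex 480/Em 530) followed at 1 s/cycle for 100 cycles in TRHR-expressing cells.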
The depositor's hits bear a star; ? = inconclusive; · = not tested or not shown. The list is not random: actives were taken first. Their share in the collection is about 0.96%.

SMILES	TRPML1 agonist	TRPV1 potentiator	TRPML1 inh	TRHR ag	TRPV1 ag	TRHR PAM
COc1ccc(OCc2nc(C#N)c(NCc3ccccc3Cl)o2)cc1	2	·	8	-1	·	41*
CCn1c(/C=C/c2ccccc2[N+](=O)[O-])nc2ccccc2c1=O	1	-15	-3	-1	17	40*
COC(=O)c1ccc2c(c1)C(=O)/C(=C/c1ccc(O)cc1)O2	7	-16	23	31*	21	-6
CCCCCc1ccc(-c2cn(Cc3ccc4c(c3)C(=O)c3ccccc3C4=O)nn2)cc1	0	·	·	·	·	·
Cc1ccc(SCC(=O)OCC(=O)N(C)CC(=O)Nc2ccc(F)cc2)cc1C	0	-5	-4	0	18	35*
O=[N+]([O-])c1ccc(N/N=C/c2c[nH]c3ccccc23)cc1	?	6	-9	32*	19	-3
CCCN1C=CC(=C/C=C(\C#N)C(=O)OCC)C=C1	·	-12	·	58*	?	6
Cc1ccc(C(=O)Nc2ccc(S(=O)(=O)N3CCOCC3)cc2)cc1C	2	-12	24	-1	82*	4
COc1ccc2nc(NC(=O)CSc3ccccc3)sc2c1	0	?	-10	-1	2	32*
CC(C)/C=C/CN1CCN(CCCc2ccccc2)C(CCO)C1 (stereo not given)	1	-6	17	0	4	34*
Cc1ccc(-n2c(-c3ccccc3)nsc2=NC#N)cc1	-1	·	·	·	·	·
CCN(CC)c1ccc(NC(=S)NC(=O)Cc2ccccc2)cc1	1	8	17	0	?	3
O=C1OC(c2ccccc2)=C/C1=C/N1CCCCC1	1	-3	-12	0	81*	18
COc1ccc(C2=Nn3c(nnc3-c3ccccc3OC)SC2)cc1	·	·	·	-1	·	-1
COc1ccc(NC(=O)c2ccc3nccnc3c2)cc1	0	7	6	0	4	6
O=C(Cn1c(SCc2cccc(F)c2)nc2cccnc21)Nc1ccc(F)c(Cl)c1	0	·	17	1	·	6
Cc1nn(C)c(C)c1N1C(=O)c2cccc3c(Br)ccc(c23)C1=O	-1	?	-12	0	0	-2
CC(C)CC(c1nnnn1Cc1cccs1)N1CCN(c2nc3ccccc3s2)CC1 (stereo not given)	74*	-5	-11	-1	1	4
Cc1cc(C)[n+](C)c2ccccc12	0	·	·	·	·	·
Cc1cc(C(=O)O)cc(Br)c1N	-1	-1	-5	0	0	0
CN1/C(=C\C(=S)NC(=O)c2cccc(Br)c2)C(C)(C)c2ccccc21	1	0	36	0	10	-4
C=CCN1C=CC(=CC=C(C#N)C#N)C=C1	?	0	-5	46*	29	2
COc1ccc(C2CC(c3cccs3)=NN2c2ccc(C=O)cc2)cc1 (stereo not given)	?	17	-11	40*	16	5
N#CCCn1cc(CNCc2cccnc2)c(-c2ccccc2)n1	0	·	·	·	·	·
CC(=O)Nc1cccc(Nc2nc(-c3ccccc3F)nc3ccccc23)c1	1	-15	0	0	96*	-17
SMILES	TRPML1 agonist	TRPV1 potentiator	TRPML1 inh	TRHR ag	TRPV1 ag	TRHR PAM
CCOC(=O)c1ccccc1OCc1cc(C2Nc3ccccc3C(=O)N2c2cccc3ccccc23)ccc1OC (stereo not given)	-1	·	·	·	·	·
Cc1[nH]c2ccccc2c1/C=C/c1nccc2ccccc12	20	·	·	·	·	·
CCCCN(C)CCCNC(=O)c1cc(=O)[nH]c2ccc(S(=O)(=O)N3CCCCC3)cc12	1	·	-8	0	·	53*
COc1cc(NC(=O)Nc2cccc(C(C)=O)c2)cc(OC)c1OC	1	-14	10	-1	82*	-3
COc1cc(C2CC(=O)Oc3c2c(=O)[nH]c2ccccc32)cc(OC)c1OC (stereo not given)	2	·	-2	0	·	31*
Cn1cnc([N+](=O)[O-])c1Oc1cccc2ccccc12	0	5	10	-1	0	37*
N/C(=N\OC(=O)C12CC3CC(CC(C3)C1)C2)c1ccncc1	61*	-7	12	0	29	-2
Clc1ccc(C2=Nn3c(nnc3-c3n[nH]c4c3CCC4)SC2)cc1Cl	1	4	9	0	?	35*
O=C(Nc1ccc(Br)cc1)c1ccc2ncsc2c1	0	-1	11	0	?	8
Cc1ccc(NC(=O)Cc2coc3ccc(C(C)C)cc23)cc1Cl	2	·	-14	-1	·	3
Cn1c(-c2ccc(=O)[nH]c2)nc2ccccc21	0	6	-9	0	-2	3
CC(C)n1c(NCc2ccc(Cl)cc2)nc2ccccc21	-1	18	-1	0	2	40*
O=[N+]([O-])c1cccnc1N1CCN(c2ccc(F)cc2)CC1	-2	-7	-3	1	9	37*
Cn1nc(-c2ccccc2)c2nc3ccccc3nc21	12	1	-4	55*	13	1
CC1=C(c2ccc(C)c(C)c2)S(=O)(=O)N=C1N1CCC(C(=O)NCc2ccccc2C)CC1	4	·	-9	0	·	-1
CC1(C)OC(=O)C(=CNNc2c(Cl)cc(Cl)cc2Cl)C(=O)O1	0	8	27	-1	4	31*
CC(C)(C)NC(=O)CCn1nc(-c2ccc(Cl)cc2)c2ccccc2c1=O	2	?	-10	-1	0	-5
O=C1NC(c2cccc(Cl)c2)Oc2ccccc21 (stereo not given)	0	-7	-7	0	-2	32*
Cn1c2ccccc2c(=O)c2c(=O)n(C3CCCCC3)c(-c3ccco3)nc21	11	-22	5	11	10	0
COc1ccc(NC(=O)c2ccc3ncsc3c2)cc1	1	-11	-14	-1	92*	35*
COc1ccc(N=Cc2sc(O)c3ccccc23)cc1	84*	0	-29	-1	2	10
COc1ccccc1C1CN=NC12CCCc1ccccc1C2=O (stereo not given)	3	-5	26	-1	18	-4
Cc1ccnc2cc(Cl)c(Cl)cc12	-1	·	·	·	·	·
O=S(=O)(c1ccccc1F)N1CCN(c2nc(-c3cccs3)nc3ccccc23)CC1	0	·	·	·	·	·
